The text below walks through data of PMC12820563, “FoxP3 forms a head-to-head dimer in vivo and stabilizes its multimerization on adjacent microsatellites”.

In all, about 16,000 sequences were measured (“rpm ratio (pull-down/input)”: median about 0.5, highest 2% from about 5.5 on). This is one part of a sample in which the highest values are shown more often than they occur.

For this assay, the target named is T1, MBP-FoxP3dN (Mus musculus, UniProt Q99JB6 188-423).
T1 sequence: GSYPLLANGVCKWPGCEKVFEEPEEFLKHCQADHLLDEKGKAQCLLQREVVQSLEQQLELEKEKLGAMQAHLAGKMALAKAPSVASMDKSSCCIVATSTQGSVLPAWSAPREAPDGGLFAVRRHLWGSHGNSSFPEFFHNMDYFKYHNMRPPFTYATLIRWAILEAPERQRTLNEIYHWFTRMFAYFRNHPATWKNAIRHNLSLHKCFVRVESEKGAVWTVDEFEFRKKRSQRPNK
In words: PD-seq (MBP pull-down with sequencing); 20 mM Tris-HCl pH 7.5, 100 mM NaCl, 1.5 mM MgCl2, 0.4 uM protein, 0.1 uM dsDNA library, 30 min, room temperature, amylose pull-down; high values mean tight binding. The settings on record: protein: recombinant; tags: His6-MBP; chain copies: 2; dsDNA, one strand shown. An outline of the steps:
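Binding is reads-per-million enrichment of pull-down over input, with replicates pooled. It comes from 30 min room-temperature incubation in Tris pH 7.5 buffer with NaCl and MgCl2 of 0.4 µM His6-MBP-tagged, N-terminally truncated mouse FoxP3 or FoxP1 fragment from E. coli with 0.1 µM Klenow-filled degenerate double-stranded DNA library, followed by amylose resin capture, three washes and Illumina sequencing of the released DNA.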
As for “GATGATTGTTCTCCCAGCTGATGAATTACCCCATTCGAGTAAACAAATTTTCCTAATCTTTCTGTTCAAGCGCCATCTAC”, the binding signal was 0.3 RPM ratio (pull-down/input).

With “GATGATTGTTCTCCCAGCTGATGAATTTGCCCTGTCGAGTAAACAAATTTTCCTAATCTTTCTGTTCAAGCGCCATCTAC”, the binding signal was 0.487 RPM ratio (pull-down/input).

Regarding “GATGATTGTTCTCCCAGCTGATGAATTGGGAGATTCGAGTAAACAAATTTTCCTAATCTTTCTGTTCAAGCGCCATCTAC”, the binding signal was 0.372 RPM ratio (pull-down/input).

As for “GATGATTGTTCTCCCAGCTGATGAATTAAGGGAGTCGAGTAAACAAATTTTCCTAATCTTTCTGTTCAAGCGCCATCTAC”, the binding signal was 0.249 RPM ratio (pull-down/input).

For the sequence “GATGATTGTTCTCCCAGCTGATGAATTTCATACATCGAGTAAACAAATTTTCCTAATCTTTCTGTTCAAGCGCCATCTAC”, the binding signal is 0.449 RPM ratio (pull-down/input).

Regarding “GATGATTGTTCTCCCAGCTGATGAATTTGTGTGTTCGAGTAAACAAATTTTCCTAATCTTTCTGTTCAAGCGCCATCTAC”, the binding signal is 5.99 RPM ratio (pull-down/input).

Regarding “GATGATTGTTCTCCCAGCTGATGAATTTATCTGATCGAGTAAACAAATTTTCCTAATCTTTCTGTTCAAGCGCCATCTAC”, the binding signal was 0.374 RPM ratio (pull-down/input).

“GATGATTGTTCTCCCAGCTGATGAATTTTCCTTCTCGAGTAAACAAATTTTCCTAATCTTTCTGTTCAAGCGCCATCTAC”: the binding signal was 0.258 RPM ratio (pull-down/input).

As for “GATGATTGTTCTCCCAGCTGATGAATTGCTCTTGTCGAGTAAACAAATTTTCCTAATCTTTCTGTTCAAGCGCCATCTAC”, the binding signal was 0.594 RPM ratio (pull-down/input).

Take “GATGATTGTTCTCCCAGCTGATGAATTGTTCAACTCGAGTAAACAAATTTTCCTAATCTTTCTGTTCAAGCGCCATCTAC”: the binding signal is 0.485 RPM ratio (pull-down/input).

For the sequence “GATGATTGTTCTCCCAGCTGATGAATTGTTTACGTCGAGTAAACAAATTTTCCTAATCTTTCTGTTCAAGCGCCATCTAC”, the binding signal was 7.65 RPM ratio (pull-down/input).

“GATGATTGTTCTCCCAGCTGATGAATTTGTTGCGTCGAGTAAACAAATTTTCCTAATCTTTCTGTTCAAGCGCCATCTAC”: the binding signal is 6.75 RPM ratio (pull-down/input).

Take “GATGATTGTTCTCCCAGCTGATGAATTTAGCATCTCGAGTAAACAAATTTTCCTAATCTTTCTGTTCAAGCGCCATCTAC”: the binding signal was 6.55 RPM ratio (pull-down/input).

As for “GATGATTGTTCTCCCAGCTGATGAATTTTTGTTTTCGAGTAAACAAATTTTCCTAATCTTTCTGTTCAAGCGCCATCTAC”, the binding signal was 2.51 RPM ratio (pull-down/input).

For “GATGATTGTTCTCCCAGCTGATGAATTATGCGTGTCGAGTAAACAAATTTTCCTAATCTTTCTGTTCAAGCGCCATCTAC”, the binding signal is 5.88 RPM ratio (pull-down/input).

As to “GATGATTGTTCTCCCAGCTGATGAATTGGAAGCATCGAGTAAACAAATTTTCCTAATCTTTCTGTTCAAGCGCCATCTAC”, the binding signal was 0.654 RPM ratio (pull-down/input).

On to “GATGATTGTTCTCCCAGCTGATGAATTCAGCCACTCGAGTAAACAAATTTTCCTAATCTTTCTGTTCAAGCGCCATCTAC”, for which the binding signal is 5.07 RPM ratio (pull-down/input).

Take “GATGATTGTTCTCCCAGCTGATGAATTCCCCATGTCGAGTAAACAAATTTTCCTAATCTTTCTGTTCAAGCGCCATCTAC”: the binding signal was 0.259 RPM ratio (pull-down/input).

Turning to “GATGATTGTTCTCCCAGCTGATGAATTTTTTGCATCGAGTAAACAAATTTTCCTAATCTTTCTGTTCAAGCGCCATCTAC”, the binding signal is 1.37 RPM ratio (pull-down/input).

Consider “GATGATTGTTCTCCCAGCTGATGAATTGAAGCATTCGAGTAAACAAATTTTCCTAATCTTTCTGTTCAAGCGCCATCTAC”, for which the binding signal was 4.38 RPM ratio (pull-down/input).

As for “GATGATTGTTCTCCCAGCTGATGAATTCATAGGCTCGAGTAAACAAATTTTCCTAATCTTTCTGTTCAAGCGCCATCTAC”, the binding signal is 0.321 RPM ratio (pull-down/input).

In the case of “GATGATTGTTCTCCCAGCTGATGAATTGTTATATTCGAGTAAACAAATTTTCCTAATCTTTCTGTTCAAGCGCCATCTAC”, the binding signal is 1.27 RPM ratio (pull-down/input).

For “GATGATTGTTCTCCCAGCTGATGAATTGAACTGGTCGAGTAAACAAATTTTCCTAATCTTTCTGTTCAAGCGCCATCTAC”, the binding signal was 0.209 RPM ratio (pull-down/input).

In the case of “GATGATTGTTCTCCCAGCTGATGAATTTTGCGCCTCGAGTAAACAAATTTTCCTAATCTTTCTGTTCAAGCGCCATCTAC”, the binding signal was 2.67 RPM ratio (pull-down/input).

Take “GATGATTGTTCTCCCAGCTGATGAATTACTATCGTCGAGTAAACAAATTTTCCTAATCTTTCTGTTCAAGCGCCATCTAC”: the binding signal was 0.509 RPM ratio (pull-down/input).

Consider “GATGATTGTTCTCCCAGCTGATGAATTAGAATAGTCGAGTAAACAAATTTTCCTAATCTTTCTGTTCAAGCGCCATCTAC”, for which the binding signal is 0.342 RPM ratio (pull-down/input).

As for “GATGATTGTTCTCCCAGCTGATGAATTTGACGAGTCGAGTAAACAAATTTTCCTAATCTTTCTGTTCAAGCGCCATCTAC”, the binding signal was 0.235 RPM ratio (pull-down/input).

On to “GATGATTGTTCTCCCAGCTGATGAATTCAATTTGTCGAGTAAACAAATTTTCCTAATCTTTCTGTTCAAGCGCCATCTAC”, for which the binding signal is 2.23 RPM ratio (pull-down/input).

Regarding “GATGATTGTTCTCCCAGCTGATGAATTTTTTATATCGAGTAAACAAATTTTCCTAATCTTTCTGTTCAAGCGCCATCTAC”, the binding signal was 0.31 RPM ratio (pull-down/input).

With “GATGATTGTTCTCCCAGCTGATGAATTATTTGACTCGAGTAAACAAATTTTCCTAATCTTTCTGTTCAAGCGCCATCTAC”, the binding signal was 0.481 RPM ratio (pull-down/input).

Take “GATGATTGTTCTCCCAGCTGATGAATTCTCCCACTCGAGTAAACAAATTTTCCTAATCTTTCTGTTCAAGCGCCATCTAC”: the binding signal is 0.246 RPM ratio (pull-down/input).
